Compounds with a hit are over-represented: about 15% of the library has one in this group of screens.
VP16 counter = counter-screen for ROR gamma inhibitors: Gal4-VP16 reporter | AID 2546 | Potency, µM (top dose mostly 53.6 µM), for inactives: at the top dose activity, negative = inhibition, actives largely listed as inhibitors | 310,000 compounds, 3.5% hits | Drosophila S2 Gal4-VP16 UAS-luciferase, luminescence, 20 h;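 also: Gal4-VP16 expression switched on by copper sulfate through the metallothionein promoter; nearly all actives have a fitted effect of over 50% in size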
RORgamma inh = ROR gamma (mouse) transcription inhibition | P51450 | Drosophila S2 Gal4-RORgamma UAS-luciferase reporter, 20 h | Potency, µM (titrated, usually from 53.6 µM), inactives show top-dose activity change, negative = inhibition, most hits filed as inhibitors | 310,000 compounds, 5.4% hits | AID 2551; also: nearly all actives have a fitted effect of over 60% in size
Target sequence (P51450 whole entry, looked up, the tested form may be a part): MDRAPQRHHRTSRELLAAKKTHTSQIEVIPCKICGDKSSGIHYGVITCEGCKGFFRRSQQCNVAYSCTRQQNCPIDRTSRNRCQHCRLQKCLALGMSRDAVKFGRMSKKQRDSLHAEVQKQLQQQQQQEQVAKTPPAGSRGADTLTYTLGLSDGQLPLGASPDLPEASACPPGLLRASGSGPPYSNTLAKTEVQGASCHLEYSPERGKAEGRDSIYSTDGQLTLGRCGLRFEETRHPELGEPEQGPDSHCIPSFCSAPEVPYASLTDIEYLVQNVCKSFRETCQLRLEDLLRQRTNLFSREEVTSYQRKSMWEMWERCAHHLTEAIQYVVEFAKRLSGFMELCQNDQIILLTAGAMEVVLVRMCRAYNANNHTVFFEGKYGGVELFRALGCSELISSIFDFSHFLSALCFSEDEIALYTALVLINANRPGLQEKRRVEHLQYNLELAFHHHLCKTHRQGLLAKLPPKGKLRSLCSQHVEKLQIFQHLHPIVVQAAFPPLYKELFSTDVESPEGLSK
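Stable Schneider cell line, Gal4 DNA-binding domain fused to ROR gamma, UAS-luciferase. Cmpd 1 hr RT → CuSO4 700 uM final → 20 hr RT → luciferase reagent 10 min → luminescence.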
ELG1 DNA repair = ELG1-dependent DNA repair inhibition | AID 504467 | HEK293T ELG1-luciferase reporter, luminescence, 16 h; DNA damage induced by 5-fluorouridine | Potency, µM (highest dose often 46.1 µM), without a hit: at the highest dose activity change, negative = inhibition, most hits filed as inhibitors | 330,000 compounds, 2.3% hits; also: nearly all actives have a fitted effect of over 55% in size
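Quantitative HTS, concentration-response format. 2,000 cells/well co-treated with 5-fluorouridine and compound, 16 hr in 5% CO2 at 37 °C; ONE-Glo luminescence read after 30 min.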
ALOX12 inh = ALOX12 (human) lipoxygenase inhibition; P18054; purified 12hLO, xylenol orange hydroperoxide absorbance; Potency, µM (doses to about 108 µM), inactives show at the highest dose activity change, negative = inhibition, actives largely listed as inhibitors; 580,000 compounds, 1.1% hits; AID 1671190
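Hydroperoxide product was detected by ferrous iron/xylenol orange as the 573 to 405 nm absorbance ratio. Arachidonic acid at 40 uM (final) was turned over for 30 min at room temperature by 150 nM human 12hLO, pH 7.0 Hepes buffer, after 15 min compound preincubation.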
TDP1 cell CPT = growth inhibition of DT40 Tdp1-/-;hTDP1 cells with camptothecin (screen for TDP1 inhibitors); chicken DT40 Tdp1-/-;hTDP1 cells + 20 nM CPT, ATP luminescence, 48 h; Potency, µM (titrated, usually from 46.2 µM), for the others: at the top dose activity change, negative = growth inhibition, usual class: inhibitors; 420,000 compounds, 12% hits; also: nearly all actives have a fitted effect of over 55% in size
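Cell growth measured by CellTiter-Glo luminescence after a minimum 48 h, 37 C compound exposure with 20 nM CPT in Tdp1-knockout DT40 cells stably expressing hTDP1, seeded 400/well; qHTS titration format.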
TDP1 cell noCPT = qHTS for Inhibitors of human tyrosyl-DNA phosphodiesterase 1 (TDP1): qHTS in cells in absence of CPT | DT40 Tdp1-/- hTDP1 cells, no CPT, ATP luminescence, 48 h | Potency, µM (doses to about 46.2 µM), for inactives: at the top dose activity change, negative = growth inhibition, usual class: inhibitors | 420,000 compounds, 15% hits | AID 686978, 2013; also: nearly all actives have a fitted effect of over 55% in size
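Stably hTDP1-transfected Tdp1-null chicken DT40 cells were treated with library compounds minus camptothecin and grown for at least 48 hr at 37 °C, after which cellular ATP was quantified by luminescence.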
* marks the source's active call; other numbers are inactive results; ? = inconclusive; . = not tested or not shown; ! = not active in a repeat; [ ] = dose if it differs, or a comment. Calls follow the shape of the dose curve; as a rule, active = well fitted curve in the direction sought with a large enough effect; inconclusive = small, poorly fitted or top-dose-only effect, or another doubt; inactive = no such curve, though single readings can be large; an effect the other way counts as inactive or inconclusive. % is scaled to controls: 0 for no effect and ±100 for the full control effect; potency is read from the fitted curve at half-maximal effect.

SMILES	VP16 counter	RORgamma inh	ELG1 DNA repair	ALOX12 inh	TDP1 cell CPT	TDP1 cell noCPT
COc1ccc([C@H]2C[C@@H](O)[C@@H](O)[C@@H]2NS(=O)(=O)c2ccc(C(F)(F)F)cc2)cc1	.	.	.	0%[176 µM]	.	.
COc1ccc([N+](=O)[O-])cc1N(CC(=O)NCCSc1ccc(C)cc1)S(C)(=O)=O	-5%	11%	1%	-6%	-22%	-24%
CC1CCN(C(=O)c2ccc3c(c2)C(O)CCCCCN3C)CC1 (stereo not drawn)	.	.	.	206%	.	.
Cc1ccc(NC(=S)N/N=C/c2c(C)nn(-c3ccccc3)c2N2CCCC2)cc1	0.1µM*	?	25%	?	12%	?
COc1ccc(C2Cn3nnc(C(=O)N4CCC(C(=O)NCCc5ccccc5)CC4)c3CO2)cc1 (stereo not drawn)	.	.	.	13%	.	.
CCOc1ccc(NC(=O)c2nc(S(=O)(=O)Cc3ccccc3)ncc2Cl)cc1	.	.	.	.	0.32µM*	0.4µM*
O=c1[nH]c2cc3c(cc2cc1CN(Cc1nnnn1CC1CCCO1)C1CCCC1)OCO3 (stereo not drawn)	-5%	31%	15µM*	4%	?	13µM*
O=C(Nc1cc(C(F)(F)F)ccc1N1CCOCC1)C1Cc2ccccc2CN1C(=O)c1ccco1 (stereo not drawn)	0%	-2%	-21%	?	16µM*	?
COCCN(Cc1cc2cc(C)cc(C)c2nc1Cl)C(=O)Nc1ccccc1	9%	?	-19%	20%	4.6µM*	3.3µM*
C=CCn1c(-c2cc(-c3ccccc3)sc2N)n[nH]c1=S	10µM*	2.2µM*	-7%	-10%	11%	?
COc1ccc(-c2cc(=O)oc3c4c(ccc23)OCN(Cc2cccc(OC)c2)C4)cc1	.	.	.	?	10µM*	16µM*
CCN(CC)c1ccc(NC(=O)CCCN2C(=O)C(c3ccccc3)Oc3cccnc32)c(C)c1 (stereo not drawn)	.	.	.	-14%	18µM*	10µM*
COc1ccc(C(=O)c2sc3nc4c(c(C(F)(F)F)c3c2N)CN(C(C)=O)CC4)cc1OC	.	.	.	0%	18µM*	16µM*
Cc1cccc(-n2ncc3c(N4CCCCCC4)ncnc32)c1	.	.	.	-23%	?	21µM*
Cc1ccccc1OCC(O)Cn1c(=N)n(Cc2ccccc2)c2ccccc21 (stereo not drawn)	?	-29%	?	?	4.1µM*	5.2µM*
COCCn1c(C)cc(C(=O)COC(=O)c2ccc3c(c2)NC(=O)CS3)c1C	-8%	10%	?	-23%	-26%	?
COc1ccc(CNC(=O)CC[C@]23CC[C@](C)(O)C[C@H]2C(C)(C)C[C@@H]3NC(=O)c2cccc(F)c2)cc1	.	.	.	7%	.	.
CCCCn1cnc2c(c1=O)c1nc3ccccc3nc1n2Cc1ccc2c(c1)OCO2	-7%	30%	9%	7.9µM*	?	-14%
CCN(CC(=O)Nc1ccc(NC(C)=O)cc1)C(=O)c1ccc(N(C)S(=O)(=O)c2ccc(C)cc2)cc1	.	.	.	-10%	26µM*	?
Cn1c(=O)c2c(-c3ccccc3)n(N3CCOCC3)cc2n(C)c1=O	1%	-13%	13%	0%	?	?
CCCCNC(=S)N(CCN(CC)CC)Cc1cc2cc3c(cc2[nH]c1=O)OCCO3	5%	5%	?	0%	26µM*	?
CC12CC3(C)CC(C)(C1)CC(NC(=O)N1CCCC1)(C2)C3	0%	?	5%	-1%	?	13µM*
COc1cc(OC)c(-c2nn3c(-c4n[nH]c5c4CCC5)nnc3s2)cc1OC	.	.	.	.	?	11µM*!
CCc1c(C)sc2c1CCN(C(=O)Nc1ccccc1C(=O)OC)C2c1ccc(OC)cc1 (stereo not drawn)	.	.	.	-15%	?	?
CCOc1ccccc1CNC(=O)c1ncoc1-c1cccc(OC)c1	.	.	.	4%	.	.

Screening results: PubChem, National Center for Advancing Translational Sciences (NCATS)
